USP1-UAF1 inh: blocks the human USP1/UAF1 deubiquitinase complex; recombinant USP1/UAF1, Ub-Rhodamine cleavage fluorescence; 0.23% of 390,000 active; Potency, µM (highest dose often 57.1 µM), for inactives: at the top dose activity change, negative = inhibition, actives largely listed as inhibitors; AID 743255; O94782; note: potency is the fitted concentration of half-maximal effect; % is set by controls: 0 for no effect and ±100 for the full control effect; nearly all actives have a fitted effect of over 60% in size
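USP1/UAF1 complex (1 nM) preincubated 15 min at room temperature with compound, then Ub-Rho substrate (150 nM final) added. Kinetic fluorescence at 480/540 nm over 6 reads at 60 s intervals; 50 mM HEPES pH 7.8, 0.5 mM EDTA, 0.1 mg/ml BSA, 1 mM TCEP, 0.01% Tween-20.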
ATXN2 expr inh: reduces ATXN2 reporter expression in HEK-293 cells; HEK-293 ATXN2-luciferase reporter, luminescence, 24 h; Potency, µM (doses to about 57 µM), without a hit: at the top dose activity change, negative = inhibition, hits mostly inhibitors; 0.72% of 360,000 active; note: potency is the fitted concentration of half-maximal effect; % is set by controls: 0 for no effect and ±100 for the full control effect; nearly all actives have a fitted effect of over 55% in size
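ATXN2-luciferase reporter cells (luciferase flanked by upstream and downstream ATXN2 gene portions) were treated 24 h at 37 °C with compounds at up to 57 uM. SteadyGlo luminescence gave expression; GF-AFC fluorescence gave viability.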
ATXN viability: reduces viability in counter-screen for ATXN expression inhibitors | S2 cells (HEK-293 line with an ATXN2-luciferase reporter) viability, CellTiter-Fluor protease fluorescence, 24 h | Potency, µM (top dose mostly 56.7 µM), hits mostly cytotoxic | 0.49% of 400,000 active | AID 651635; note: potency is the fitted concentration of half-maximal effect; nearly all actives have a fitted effect of over 40% in size
USP2a inh: USP2a (human) protease inhibition | O75604 | 0.01% of 330,000 active | Potency, µM (top dose mostly 38.3 µM), for the others: at the top dose activity change, negative = inhibition, usual class: inhibitors | USP2 core, Ub-CHOP2 coupled fluorogenic reporter, 485/531 | AID 463254;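 note: potency is the fitted concentration of half-maximal effect; plate controls were DMSO wells for no effect and full inhibition by NEM control for full effect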
Target sequence (O75604 whole entry, looked up): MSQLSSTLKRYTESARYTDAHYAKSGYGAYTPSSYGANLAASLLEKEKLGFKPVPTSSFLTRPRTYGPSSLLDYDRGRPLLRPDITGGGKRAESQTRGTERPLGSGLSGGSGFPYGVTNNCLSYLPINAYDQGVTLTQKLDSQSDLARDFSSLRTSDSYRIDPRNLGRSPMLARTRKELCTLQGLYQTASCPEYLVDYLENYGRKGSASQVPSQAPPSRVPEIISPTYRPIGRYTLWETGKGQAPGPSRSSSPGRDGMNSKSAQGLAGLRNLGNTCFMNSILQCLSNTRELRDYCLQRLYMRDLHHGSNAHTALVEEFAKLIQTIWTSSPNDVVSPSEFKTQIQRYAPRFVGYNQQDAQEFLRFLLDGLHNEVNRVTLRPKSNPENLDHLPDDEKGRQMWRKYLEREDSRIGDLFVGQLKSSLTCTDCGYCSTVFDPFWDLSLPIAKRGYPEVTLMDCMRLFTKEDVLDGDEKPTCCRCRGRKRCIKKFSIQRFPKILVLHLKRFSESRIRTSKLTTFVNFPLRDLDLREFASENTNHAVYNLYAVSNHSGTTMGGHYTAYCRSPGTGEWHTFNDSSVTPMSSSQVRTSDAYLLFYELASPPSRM
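Cell-free coupled assay: 10nM USP2 core preincubated 30min RT with compound in Tris-HCl pH 8.0/CaCl2/CHAPS buffer, then 25nM Ub-CHOP2 and 25nM reporter substrate; fluorescence (Ex 485/Em 531) read after 60min RT, normalized to NEM inhibition, concentration-response curves fitted.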
IL-1B inflam inh: inhibitors of inflammasome signaling (IL-1 beta secretion). THP-1 LPS/ATP IL-1B secretion, AlphaLISA, 16 h; hits give low values. activity change, % at 57.5 µM. 4.7% of 360,000 active. AID 743279; in the data active = activity change below about -50%; inconclusive = mostly about -30% to -49%; note: % is set by controls: 0 for no effect and ±100 for the full control effect
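THP-1 cells pretreated 1 hr with compounds (up to 57.5 uM final), then stimulated with LPS (250 ng/mL final) plus ATP (1.25 mM final); secreted IL-1B measured by AlphaLISA after 16 hr, decreased signal indicating inhibition.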
Active calls of the source: *; i = inactive; ? = inconclusive; · = not tested or not shown; ! = a repeat was not active. The list is not random: actives were taken first. Their share in the collection is about 4.8%. Unless noted, calls come from the whole dose curve; as a rule, active = well fitted curve in the direction sought with a large enough effect; inconclusive = small, poorly fitted or top-dose-only effect, or another doubt; inactive = no such curve, though single readings can be large; an effect the other way counts as inactive or inconclusive.

SMILES | USP1-UAF1 inh | ATXN2 expr inh | ATXN viability | USP2a inh | IL-1B inflam inh
Clc1ccc(Nc2nnc(Cc3ccncc3)c3ccccc23)cc1 | · | ? | i | · | ·
COc1ccc(Cl)c2c1[nH]c1nc(SCc3ccccn3)nnc12 | -1% | 112% | i | -2% | -82*
Cc1cc(C)nc(/N=C(\N)Nc2cc([N+](=O)[O-])ccc2C)n1 | 0% | 196% | i | 2% | ·
CCOC(=O)c1ccc(NC(=O)CN(C)S(=O)(=O)c2ccc(Br)s2)cc1 | -24% | -18% | i | 1% | -72*
COc1ccccc1CNC(=O)Cn1ncn2c(cc3sccc32)c1=O | -18% | · | · | · | ·
CCCC(CCC)C(N)=O | · | · | i | · | ·
Cc1ccc(C)c(Nc2nc(-c3cccnc3)cs2)c1 | -11% | 34% | i | -4% | -81*
CC(=O)NC12CC3CC(C1)CC(C(=O)Nc1cccc(S(=O)(=O)N4CCCCCC4)c1)(C3)C2 | -17% | -11% | ? | · | -13
O=C(/C=C/c1ccc(O)c(O)c1)c1ccc(S(=O)(=O)N2CCCCCC2)cc1 | -23% | -21% | i | ? | -74*
O=C(CN1CCN(c2ccc(F)cc2)CC1)N1CCC(Cc2ccccc2)CC1 | -16% | -19% | i | 1% | -52*
COc1ccc(C)cc1Nc1c2c(nc3ccccc13)CCC2 | -17% | ? | 6.3µM*! | 2% | -82*
O=C(NCCc1c[nH]c2ccccc12)c1ccc2c(c1)OCO2 | -25% | 127% | i | -1% | 7
CCc1ccc2[nH]c(=O)c(CN(CCN(CC)CC)C(=S)NCc3ccco3)cc2c1 | 2% | 10% | i | 0% | -64*
CC(=O)N[C@@H](CCC(=O)O)C(=O)O | · | 4% | i | · | ·
CC(=O)N(Cc1ccc2c(c1)OCO2)Cc1cc2ccc(C)cc2nc1-c1cccc(C)c1 | · | · | i | · | ·
CC1CCc2c(nc3sc4c(c3c2N)CCCC4)C1 (centres undefined) | -21% | -23% | ? | 2% | -91*
Cn1c(CCN2CCN(c3ccccn3)CC2)nc2cc(NS(=O)(=O)c3ccc(Cl)cc3)ccc21 | -9% | -19% | i | -1% | -76*
O=C(CCCn1c(=O)[nH]c2ccccc2c1=O)NCc1ccccc1Cl | -9% | 8% | i | · | ·
Cc1ccc(S(=O)(=O)Nc2cccc3cccnc23)c([N+](=O)[O-])c1 | -20% | 10µM* | ? | -2% | -73*
O=C(O)c1ccc(S(=O)(=O)/N=C2\C=C(Nc3ccccc3F)C(=O)c3ccccc32)cc1 | 2.5µM* | 7.9µM* | 7.9µM* | 1% | -97*
COC(=O)C1=C(C)NC(=O)NC1c1ccc(N2CCC(c3ccccc3)=N2)cc1 (centres undefined) | -19% | ? | · | 0% | -69*
O=C(Oc1c(CN2CCOCC2)cc(Cl)c2cccnc12)c1ccc(F)cc1 | -24% | ? | ? | 0% | 36
COCc1ccc(CN2CCOc3c(cc(-c4ccc(SC)cc4)cc3OC)C2)o1 | · | · | i | · | ·
Cc1ccc(Nc2nc3ccccc3[nH]2)nc1 | -15% | -30% | ? | 0% | -53*
COC(=O)[C@]12CCCCC=C1N(Cc1cccc3ccccc13)C(=O)[C@H](CC(=O)N1CCSCC1)C2 | · | -27% | ? | · | -12
SMILES | USP1-UAF1 inh | ATXN2 expr inh | ATXN viability | USP2a inh | IL-1B inflam inh
O=C(O)CNc1nc(-c2ccccc2)nc2ccccc12 | -9% | -4% | i | 0% | 20
CCOC(=O)N1CCN(C/C(C)=C/c2ccccc2)CC1 | -15% | 13% | i | -2% | -14
Cc1cccc(NC(=O)CN2CCc3cc4c(cc3C2C)OCCCO4)c1 (centres undefined) | -23% | -35% | i | 0% | -54*
Nc1ccc(S(=O)(=O)NCc2ccccc2)cc1 | · | 2% | i | · | ·
COc1ccc(NC(=S)Nc2ccccc2)cc1 | -22% | -9% | ? | 0% | -16
Cc1cnc(SCc2ccccn2)nc1C1CCCN(C(=O)c2ccc3c(c2)OCO3)C1 (centres undefined) | · | · | i | · | ·
COc1ccccc1-c1ccnc(-n2ncc(C(=O)N3CCN(C4CCCC4)CC3)c2-c2ccco2)n1 | · | · | i | · | ·
CC(=O)OC(C(=O)Nc1nccs1)c1ccccc1 (centres undefined) | -13% | 3% | i | 3% | 8
COC(=O)CSc1ccc(-c2nc3ccc(C)cc3[nH]2)cn1 | -12% | 7% | i | 4% | -90*
C/C(=N/NC(=O)c1nnn(-c2nonc2N)c1-c1ccccc1)c1ccc2c(c1)OCO2 | -21% | -22% | i | 0% | -86*
NS(=O)(=O)c1ccc(N=Nc2c(=O)[nH]n3c(=O)c4c([nH]c23)CCCC4)cc1 | ? | -17% | 9.5µM* | -7% | 40
O=C(O)c1ccc2c(c1)C(=O)N([C@H](Cc1ccc(O)cc1)C(=O)O)C2=O | · | · | · | 0% | ·
COc1ccc(/C=C/CN2CCCC(CO)(Cc3cccc(Cl)c3)C2)cc1 (centres undefined) | -9% | -20% | i | -6% | -78*
Oc1c(C(Nc2cccc(C(F)(F)F)c2)c2ccncc2)ccc2cccnc12 (centres undefined) | -26% | ? | · | 1% | 60
COc1ccccc1N=c1scc(-c2ccc3c(c2)NC(=O)CO3)n1CC1CCCO1 (centres undefined) | -17% | ? | i | -1% | 0
COc1ccc(Cl)cc1NC(=O)CN1CCC(n2nnc3cc(C)ccc32)CC1 | -23% | -17% | ? | 0% | 9
CCOc1c(Br)cc(CNC2CCCCCCC2)cc1OC | -10% | · | ? | 0% | -94*
CO/N=C/c1ccc(N2CCN(C(=O)c3ccc(Cl)cc3Cl)CC2)c([N+](=O)[O-])c1 | -6% | -31% | i | -1% | -62*
COc1ccc(S(=O)(=O)N2CCN(C(=O)c3cc(-c4ccc(C)cc4)n[nH]3)CC2)cc1 | -18% | -28% | i | -2% | -83*
Cc1cccnc1C(NC(=O)C1CCN(CCOc2ccc(F)cc2)CC1)c1ccc(Cl)cc1 (centres undefined) | · | 0% | ? | · | -69*
CC(Oc1cccc(Cl)c1)C(=O)Nc1ccc(S(=O)(=O)N(C)C2CCN(C)CC2)cc1 (centres undefined) | 2% | -16% | i | 0% | -57*
O=C(CSc1nc2ccc(Cl)cc2[nH]1)NCc1ccco1 | 2% | 1% | i | -1% | -67*

Screening results from PubChem.
